# Out of some 1,300 compounds screened, about 35 (3%) were called active. Inconclusive results (about 48%) are left out. The call rests on the fitted dose curve; in most records, active means well fitted inhibition curve with a large enough effect; inconclusive means small, poorly fitted or top-dose-only effect, or effect the other way; inactive means flat fitted curve, though single readings scatter. This excerpt belongs to a sample that is enriched for actives.
# Biological target: T1, ATP-dependent 6-phosphofructokinase, Trypanosoma brucei brucei (UniProt O15648)
# T1 sequence (whole entry): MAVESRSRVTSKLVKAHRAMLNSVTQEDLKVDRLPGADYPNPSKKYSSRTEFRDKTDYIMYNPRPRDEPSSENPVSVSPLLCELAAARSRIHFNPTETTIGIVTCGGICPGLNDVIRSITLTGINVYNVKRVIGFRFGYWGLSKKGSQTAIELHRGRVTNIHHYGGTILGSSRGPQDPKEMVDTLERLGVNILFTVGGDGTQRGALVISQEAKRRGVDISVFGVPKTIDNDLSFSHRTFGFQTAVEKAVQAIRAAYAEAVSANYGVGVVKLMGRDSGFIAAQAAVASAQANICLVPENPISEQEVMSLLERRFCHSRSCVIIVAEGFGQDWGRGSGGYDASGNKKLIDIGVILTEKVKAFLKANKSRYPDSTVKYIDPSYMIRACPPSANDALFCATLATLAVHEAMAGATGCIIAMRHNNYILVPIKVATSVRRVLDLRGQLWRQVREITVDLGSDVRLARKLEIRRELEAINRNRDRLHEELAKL
# Test: qHTS Validation Assay to Find Inhibitors of T. brucei phosphofructokinase (AID 485368)
row,Compound,outcome
1,N.N.[Cl][Pt][Cl],active
